Hits are enriched below; roughly 8.9% of the tested compounds scored in any of these assays.
D3 antag – blocks the human D3 dopamine receptor. P35462. D3R cells, DiscoveRx beta-arrestin luminescence, antagonist mode; active compounds read low. max response, negative = inhibition, %. hit rate 2.5% among 360,000. AID 652054; in the data active = max response below about -50%; inconclusive = no clear call, values can overlap the other calls; also: % is scaled to controls: 0 for no effect and ±100 for the full control effect
Target sequence (P35462 whole entry, looked up): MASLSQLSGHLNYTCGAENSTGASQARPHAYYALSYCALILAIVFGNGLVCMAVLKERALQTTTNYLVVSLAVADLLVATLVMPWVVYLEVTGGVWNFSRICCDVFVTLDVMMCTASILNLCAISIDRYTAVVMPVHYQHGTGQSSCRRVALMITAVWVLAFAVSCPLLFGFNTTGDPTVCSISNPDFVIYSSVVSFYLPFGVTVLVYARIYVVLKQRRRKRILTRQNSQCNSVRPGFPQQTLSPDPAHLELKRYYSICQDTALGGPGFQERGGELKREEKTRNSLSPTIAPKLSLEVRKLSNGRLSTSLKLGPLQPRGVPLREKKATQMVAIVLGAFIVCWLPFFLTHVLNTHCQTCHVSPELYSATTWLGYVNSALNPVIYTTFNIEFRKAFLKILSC
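Cells expressing the human receptor were seeded at 1500 cells/well, incubated overnight at 37 degrees C in 5% CO2, then exposed to library compounds with dopamine controls for 90 minutes at 37 degrees C before luminescent detection.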
KB-V1 cytotox – KB-V1 MDR subline cytotoxicity; hit rate 3.4% among 400,000; AID 1347076; KB-V1 MDR cells viability, CellTiter-Glo, 72 h; Potency, µM (titrated, usually from 46.1 µM), most hits filed as cytotoxic; also: potency is read from the fitted curve at half-maximal effect; % is scaled to controls: 0 for no effect and ±100 for the full control effect; nearly all actives have a fitted effect of over 60% in size
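KB-V1 MDR subline cells in DMEM (phenol-red free, 10% FBS) exposed to compounds in qHTS concentration series for 72 h at 37 degrees C. Viability read by CellTiter-Glo luminescence; concentration-effect curves fitted after normalization and correction.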
MCF10A rereplic – inducers of DNA re-replication in MCF 10A breast cells; MCF 10A DNA re-replication, Hoechst nuclear intensity, 48 h; Potency, µM (top dose mostly 46.1 µM), for the others: at the top dose activity, positive = re-replication, hits mostly activators; hit rate 2.9% among 350,000; AID 624296; also: potency is read from the fitted curve at half-maximal effect; % of control where 0% means no effect; nearly all actives have a fitted effect of over 50% in size
SW480 rerep – induces DNA re-replication in SW480 colon adenocarcinoma cells; SW480 DNA re-replication, Hoechst DNA content imaging, 48 h; Potency, µM (series often up to 46.1 µM), for inactives: at the top dose re-replication activation, most hits filed as activators; hit rate 1.8% among 340,000; also: potency is read from the fitted curve at half-maximal effect; % of control where 0% means no effect; nearly all actives have a fitted effect of over 55% in size
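Readout is total intensity of Hoechst-stained nuclei, excited at 405 nm and collected at 500-530 nm. Compound treatment lasted 48 hr at 37 C in 5% CO2 before staining.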
DRD3 agonist – activates the human D3 dopamine receptor | P35462 | D3R DiscoveRx beta-arrestin cells, luminescence, 90 min | max activation, % | hit rate 0.58% among 410,000 | AID 652048; in the data active = max activation above about 30%; also: 0% is about no effect
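Cells at 1500/well, incubated overnight, then treated with pinned compounds (dopamine as control) for 90 min at 37 degrees C. DiscoveRx reagent added for 30 - 60 minutes at room temperature; luminescence read.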
KB-3-1 tox – kills parental KB-3-1 adenocarcinoma cells; KB-3-1 viability, CellTiter-Glo ATP luminescence, 72 h; Potency, µM (highest dose often 46.1 µM), actives largely listed as cytotoxic; hit rate 1.4% among 400,000; AID 1347075; also: potency is read from the fitted curve at half-maximal effect; % is scaled to controls: 0 for no effect and ±100 for the full control effect; nearly all actives have a fitted effect of over 60% in size
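Parental KB-3-1 adenocarcinoma cells in phenol-red-free DMEM with 10% FBS were pin-treated with compounds at several concentrations, incubated 72 h at 37 °C, and viability read by CellTiter-Glo luminescence; concentration-effect curves were fitted after normalization.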
* hit, by the source's call; i = inactive; ? = inconclusive; · = no result shown; [ ] = remark or other dose. Unless noted, calls follow the shape of the dose curve; as a rule, active = well fitted curve in the direction sought with a large enough effect; inconclusive = small, poorly fitted or top-dose-only effect, or another doubt; inactive = no such curve, though single readings can be large; an effect the other way counts as inactive or inconclusive.

SMILES | D3 antag | KB-V1 cytotox | MCF10A rereplic | SW480 rerep | DRD3 agonist | KB-3-1 tox
O=C1NC(=O)N(c2ccccc2)C(=O)/C1=C/C=C/c1ccco1 | 13 | ? | ? | 15µM* | 6 | ?
COc1ccc(F)cc1C(=O)C1CCCN(Cc2ccc(O)cc2)C1 (configuration not stated) | -65* | i | 24% | 2% | -15 | i
CCOC(=O)[C@]12Cc3ccc(C)cc3[C@H]1N(C1CCCCC1)C(=O)c1cc(OC)ccc12 | ? | 4.6µM* | · | · | -10 | ?
ClCCN(CCCl)c1ccc(C=Nc2ccc(/C=C/c3ccncc3)cc2)cc1 | · | i | · | · | · | i
CCN(C(=O)CSc1ncccc1C(=O)Oc1cccc([N+](=O)[O-])c1)c1cccc(C)c1 | -22 | i | ? | 1% | -5 | i
CN1CCN(CCOC2c3ccccc3CSc3ccc(Cl)cc32)CC1 (configuration not stated) | -90* | ? | 23µM* | ? | -33 | ?
Cc1ccc(N2C(=O)NC(=O)/C(=C\C=C\c3ccco3)C2=O)cc1C | -59* | ? | 5.8µM* | ? | 0 | ?
O=C(Cc1ccccc1)N1CCN(Cc2ccccc2Cl)CC1 | -14 | i | 13% | -7% | -1 | i
C[C@]12CC[C@H]3[C@@H](CCC4=CC(=O)CC[C@@H]43)[C@@H]1CC[C@@H]2OC(=O)CCc1ccccc1 | · | · | · | · | 14 | ·
COc1cccc(NC(=O)c2cccn(Cc3ccccc3C)c2=O)c1 | · | i | · | · | -2 | ?
Cc1cccc(N2C(=O)NC(=O)/C(=C\C=C\c3ccco3)C2=O)c1 | -18 | i | 15µM* | ? | -4 | ?
O=c1c2ccccc2nc(-c2ccccc2)n1-n1cccc1 | 18 | i | ? | 1% | 5 | i
CN(C)CCSC1c2ccccc2CSc2ccccc21 (configuration not stated) | -102* | i | ? | ? | -19 | i
CCN(CC)CCO[C@H]1CC[C@@]2(C)C(=CC[C@@H]3[C@@H]2CC[C@]2(C)C(=O)CC[C@@H]32)C1 | · | · | · | · | 34* | ·
CN1CCN(c2cccc3c2C(=O)c2ccccc2C3=O)CC1 | -27 | 18µM* | -1% | -2% | -7 | ?
Cc1ccc(CN2C3CCCC2CC(NC(=O)c2ccc(C)cc2)C3)cc1 (configuration not stated) | -109* | i | ? | -1% | -10 | i
COC(=O)C1=C(c2cccc(OCc3ccccc3)c2)C[C@@H]2CC[C@H]1N2C(=O)NCc1ccc(Cl)cc1 | -52* | ? | ? | -2% | 2 | ?
CN(C)CCC=C1c2ccccc2CCc2ccccc21 | -20 | 21µM* | ? | ? | -11 | i
COC[C@H]1OC(=O)c2coc3c2[C@@]1(C)C1=C(C3=O)[C@@H]2CCC(=O)[C@@]2(C)C[C@H]1OC(C)=O | -29 | ? | ? | 8% | -11 | 21µM*
COc1ccc(C(=O)C2CCCN(Cc3ccc(F)cc3F)C2)cc1F (configuration not stated) | -29 | i | 2% | -2% | -11 | i
Cc1cc(C)cc(C(=O)OC2CC3CCC(C2)N3C)c1 (configuration not stated) | · | · | ? | -5% | · | ·
CCN(CC)c1ccc(N=Cc2c(O)n(CCc3ccc(OC)c(OC)c3)c(=O)[nH]c2=O)cc1 | 21 | 16µM* | ? | ? | 8 | ?
Cn1c(=O)oc2cc(NC(=O)CCl)ccc21 | -11 | ? | 17% | ? | -2 | ?
COc1ccc(C)cc1NC(=O)N(Cc1ccc2c(c1)OCO2)C1CCN(Cc2ccccc2)CC1 | · | i | · | · | -28 | i
CC(=NCCN1CCCCC1)c1c(O)n(Cc2ccccc2)c(=O)[nH]c1=O | -21 | i | -17% | 0% | -7 | i
SMILES | D3 antag | KB-V1 cytotox | MCF10A rereplic | SW480 rerep | DRD3 agonist | KB-3-1 tox
O=c1[nH]c2ccccc2n1C1CCN(C(c2cccs2)c2nnnn2Cc2ccccc2)CC1 (configuration not stated) | 29 | 15µM* | · | · | 4 | ?
N=Cc1c(O)n(-c2ccc(C34CC5CC(CC(C5)C3)C4)cc2)c(=O)[nH]c1=O | -1 | i | 5% | 3.3µM* | 1 | i
O=c1[nH]c(=S)n(Cc2ccco2)c(O)c1C=NCc1cccs1 | -70* | i | 24% | -1% | -4 | i
CCCOC(=O)Cc1ccc(OCC(=O)N(CC)CC)c(OC)c1 | · | · | · | · | 6 | ·
COc1ccc(NC(=O)CCOc2cc(C)ccc2C)cc1S(=O)(=O)N1CCCCC1 | 1 | ? | ? | 1% | -3 | ?
COc1ccc(S(=O)(=O)Nc2cc([N+](=O)[O-])ccc2OC)cc1 | 16 | 18µM* | ? | ? | -6 | ?
Cc1cc2oc(=O)cc(-c3ccccc3)c2c(C)c1-c1ccc(CO)cc1 | 15 | i | ? | 1% | 14 | i
COC(=O)C1=C(c2cc3ccccc3o2)C[C@@H]2CC[C@H]1N2C(=O)NCc1ccc(C(F)(F)F)cc1 | -12 | ? | 3% | ? | -5 | ?
Cc1cc(C(=O)OCC(=O)Nc2cccc(F)c2)c(C)n1C1CC1 | -6 | i | 4% | 1% | -4 | i
CCc1cccc(NC(=O)Cn2c(=O)oc3cc(S(=O)(=O)N4CCOCC4)ccc32)c1 | -11 | i | ? | -2% | 3 | ?
OC[C@H]1OC(O)C[C@@H](O)[C@@H]1O (some centres not stated) | 7 | i | -8% | 9% | 8 | i
O=C(c1ccccc1)C(CN1CCCC1)c1ccccc1 (configuration not stated) | -56* | 5.2µM* | 3.3µM* | 7.3µM* | -9 | 5.2µM*
ClC1=C(Cl)[C@]2(Cl)[C@@H]3[C@@H]4C[C@@H]([C@H]5O[C@@H]45)[C@@H]3[C@@]1(Cl)C2(Cl)Cl | · | · | · | · | -6 | ·
COc1ccccc1N1CCN(Cc2ccc3c(c2)OCO3)CC1 | -87* | i | -2% | -10% | -35 | i
Nc1nc(N)c2nc(CNc3ccc(C(=O)N[C@@H](CCC(=O)O)C(=O)O)cc3)cnc2n1 | · | · | · | · | 6 | ·
C[C@]12CC[C@@H]3c4cc(O)c(O)cc4CC[C@H]3[C@@H]1CC[C@@H]2O | 2 | 13µM* | 26µM* | ? | -26 | 6.5µM*
CCN(CC)Cc1nccn1-c1ccc([N+](=O)[O-])cc1C(=O)c1ccccc1Cl | · | · | · | · | -23 | ·
CCCCN1CCS(=O)(=O)N(Cc2ccccc2Br)CC(C(=O)OC)C1 (configuration not stated) | 6 | ? | ? | ? | 2 | ?
CS(=O)(=O)c1ccc(C(=O)C2C(=O)CCCC2=O)c([N+](=O)[O-])c1 | · | · | · | · | -9 | ·

Assay outcomes: PubChem BioAssay, National Center for Advancing Translational Sciences (NCATS)
